Here are results for 95 molecules from PubChem BioAssay AID2314 (National Center for Advancing Translational Sciences (NCATS), 2010).

In all, about 300,000 compounds went through this assay and about 37,000 (12%) were called active. This is one part of a sample in which actives are shown more often than they occur. A number with no mark means an inactive call. Cut-off read from the data, not from the text of the source: active = max response mostly above about 13% (no sharp cut-off); inactive = mostly below about 14%.

This experiment can be described thus: Cycloheximide Counterscreen for Small Molecule Inhibitors of Shiga Toxin. Note: read at 38.3 µM for the half of the compounds with a filed dose; 0% is about no effect. Conditions: cell reporter, cycloheximide protein synthesis inhibition counterscreen; stronger effect = higher value. On the technique in general: Counterscreens check selectivity or assay interference.
With `CC1COc2ccccc2N1C(=O)c1ccc(F)cc1` (stereo not given), the max response is -4.53%.

Regarding `Cc1ccc2oc(=O)c3cnn(CC(=O)N(Cc4ccco4)C4CCCCC4)c3c2c1`, the max response was -5.66%.

Take `Cc1cccc(C)c1NC(=O)CNC(=O)Cc1ccc(Br)cc1`: the max response is -2.02%.

Consider `c1ccc2sc(N3CCNCC3)nc2c1`, for which the max response was 11.7%.

Regarding `Oc1c(Br)cc(/C=N/NC(=S)NCC2CCCO2)cc1Br` (stereo not given), the max response is 1.44%.

For the molecule `CC(Sc1cccc[n+]1[O-])C(=O)Nc1cccc(S(=O)(=O)N2CCOCC2)c1` (stereo not given), the max response is -2.05%.

Turning to `CC(=O)c1c(C)n(-c2ccc(C)cc2)c2ccc(O)cc12`, the max response is -2.22%.

Take `O=C(NCc1cccnc1)Nc1ccccc1F`: the max response was 6.78%.

With `CC(=O)Oc1ccc(-c2cccc(C(=O)N3CCCCC3)c2)cc1`, the max response is 12.6% (active).

As for `CCOC(=O)[C@H]1[C@H]2COc3cc(OC)ccc3[C@@H]2N2C(=O)N(c3ccc(Br)cc3)C(=O)[C@@]12C`, the max response is -2.74%.

For `Cc1cc(Cl)c(S(=O)(=O)NCC2CCCO2)cc1OCC(N)=O` (stereo not given), the max response is -0.524%.

With `O=C(O)c1cccc2c1C(=O)N(C1CCCC1)C2`, the max response was -2.23%.

Regarding `Cc1ccc2c(N)c(C(=O)c3ccccc3)sc2n1`, the max response is 29% (active).

As for `Cc1ccc(S(=O)(=O)Nc2nc3ccccc3s2)cc1[N+](=O)[O-]`, the max response was -1.91%.

As for `O=C(Cn1ncc(N2CCCC2)c(Br)c1=O)c1ccc(Cl)cc1`, the max response was 21.9% (active).

`CCOC(=O)c1sc(NC(=O)CSc2nc(O)c(Cc3ccccc3)c(=O)[nH]2)nc1C`: the max response is 39.7% (active).

Turning to `CCOC(=O)C1=C(c2ccccc2)NC(=O)NC1c1cc(OCC)c(O)c([N+](=O)[O-])c1` (stereo not given), the max response is -1.22%.

`Cc1sc2ncn(CC(=O)NCCCC(=O)NCc3ccc(F)cc3)c(=O)c2c1C`: the max response is -1.09%.

`CCC1(CC)NC(=O)N(CC(=O)OCC(=O)NC(=O)c2ccccc2)C1=O`: the max response was -1.66%.

With `CN(C)S(=O)(=O)c1ccc(C(=O)NCCN=C2NS(=O)(=O)c3ccccc32)cc1`, the max response was -3.08%.

For `CCn1c(SCC(=O)NC2CC2)nnc1-c1ccccn1`, the max response was 7.07%.

For the molecule `CC(C)(C)NC(=O)Cn1nnc(-c2ccccc2Cl)n1`, the max response is 53.5% (active).

On to `O=C(CNC(=O)c1ccc(Br)o1)Nc1ccccc1`, for which the max response is -2.14%.

As to `Cc1ccc(/C=C2\CCn3c2nc2cc(C(=O)O)ccc2c3=O)c(C)c1`, the max response is 8.18%.

For the molecule `CCOc1ccc2nc(N(CCCN(C)C)C(=O)c3ccc(C(=O)c4ccccc4)cc3)sc2c1`, the max response was -2.35%.

On to `O=C(CC1CCCCC1)NCc1ccc(F)cc1`, for which the max response is 24.8% (active).

Turning to `Cc1ccc(Oc2cc(NC(=O)CCCn3nc(C)c([N+](=O)[O-])c3C)cc([N+](=O)[O-])c2)cc1`, the max response is 6.56%.

As for `CC(=O)c1ccc2c(c1)c1ccccc1n2CC(C)C`, the max response was 3.09%.

As to `COc1ccc([N+](=O)[O-])cc1NC(=O)c1ccc(N(Cc2ccccc2C)S(C)(=O)=O)cc1`, the max response is -0.93%.

As for `O=S(=O)(NCc1ccc(Cl)cc1Cl)c1cccs1`, the max response is 14.3% (active).

As for `CC(C)CC(COCc1ccc(Cl)cc1)N1CCN(C(=O)c2ccc(C(F)(F)F)cc2)CCC1=O` (stereo not given), the max response is -2.17%.

Consider `CCOc1ccc(OCC)c(NC(=O)CSc2nnc(Cn3cnc4ccccc43)n2C)c1`, for which the max response is -0.798%.

With `COc1ccccc1OCCNC(=O)CCNC(=O)c1ccccc1Cl`, the max response was 5.13%.

In the case of `O=C(c1ccc2c(c1)OCO2)N1CCOCC1`, the max response is -3.42%.

Turning to `CCc1cc(C(N)=O)c(NC(=O)c2ccc(OC)cc2)s1`, the max response was 19.3% (active).

Regarding `Cn1c(SCC(=O)N2CCOCC2)nnc1-c1ccc2ncccc2c1`, the max response was -0.963%.

For `Cc1ccc(CN2CCNC(=O)C2CC(=O)NCc2csc(C(C)C)n2)cc1` (stereo not given), the max response was -3.12%.

Turning to `CC1CCN(S(=O)(=O)c2nnc(NC(=O)COc3ccccc3F)s2)CC1`, the max response was -2.77%.

As to `CC(C)CNC(=O)c1cc(-c2ccc(Br)cc2)on1`, the max response is 36% (active).

`O=c1c2sccc2nc(SCc2cc(=O)n3ccccc3n2)n1-c1ccc(Br)cc1`: the max response is -4.5%.

`O=C(O)C1CCC(CNS(=O)(=O)c2ccc(Br)cc2)CC1` (stereo not given): the max response was -3.43%.

On to `COc1ccc(CNC(=O)c2nnn(CC(=O)Nc3cc(C)cc(C)c3)c2N)cc1`, for which the max response was -2.25%.

Turning to `CCc1cc(C(=O)c2ccc(OC)cc2)c(NC(=O)CN2CCN(C)CC2)s1`, the max response is -1.85%.

Take `CCOC(=O)C1CCN(S(=O)(=O)c2c(C)noc2C)CC1`: the max response is -1.8%.

Turning to `O=c1c2ccccc2[nH]c(=S)n1CCN1CCC(=C(c2ccc(F)cc2)c2ccc(F)cc2)CC1`, the max response was -1.14%.

Turning to `Cc1cccc(NC(=O)C(C)N2C(=O)C3C4CC(C(Br)C4Br)C3C2=O)c1` (stereo not given), the max response was -1.4%.

Regarding `COc1ccccc1NC(=O)CSc1nnc(CNC(=O)c2ccccc2F)o1`, the max response is 1.71%.

Consider `C/C(=N\NC(=O)CNC(=O)C(c1ccccc1)c1ccccc1)c1ccc(C)cc1`, for which the max response was -6.41%.

Regarding `COc1cc(OC)c2c(c1C(CCN1CCCCC1)c1ccc(N(C)C)cc1)OC(=O)CC2c1ccc(N(C)C)cc1` (stereo not given), the max response was -4.1%.

For the molecule `CCOc1ccc(NC(=O)COc2ccc(C(=O)NC3CCCc4ccccc43)cc2OC)cc1` (stereo not given), the max response was -1.56%.

Consider `Cc1cc(Cl)c2oc(C(=O)NC(C)c3ccncn3)c(C)c2c1` (stereo not given), for which the max response was 6.71%.

Take `Cc1ccc(S(=O)(=O)N2CCCC(C(=O)N3CCN(C)CC3)C2)cc1` (stereo not given): the max response was 6.16%.

Take `c1csc(-c2cn3c(n2)SCC3)c1`: the max response was 22.4% (active).

Regarding `O=C(CNC(=O)Cc1ccccc1)N=Nc1c(O)[nH]c2ccc(Br)cc12`, the max response is -2.22%.

`CC1(C)CC(=O)C(C2c3ccccc3S(=O)(=O)c3ccccc32)C(=O)C1`: the max response was 7.14%.

As to `O=C1CCC(C(=O)N2CCC(O)(c3ccccc3)CC2)CN1CCc1ccccc1` (stereo not given), the max response is -0.943%.

On to `COc1ccc(CCNC(=O)CCn2c(=O)c3ccccc3n(CC(=O)NCC3CCCO3)c2=O)cc1OC` (stereo not given), for which the max response was 11%.

In the case of `O=C(Nc1ccccc1N1CCN(C(=O)c2ccccc2)CC1)c1ccc2c(c1)OCO2`, the max response is -1.45%.

As to `O=C(Nc1cc(N2CCOCC2)ncn1)NC1(C(F)(F)F)Oc2ccc(Cl)cc2O1` (stereo not given), the max response is 45.4% (active).

With `COc1ccc(S(=O)(=O)NCCCCOc2ccc(Cl)cc2)cc1`, the max response was -3.02%.

As to `CCN(CCCNC(=O)c1ccc2c(c1)NC(=O)CN2C)c1cccc(C)c1`, the max response is -2.58%.

Take `CCC(=O)c1ccc(OC(=O)/C=C/c2cc(OC)c(OC)c(OC)c2)cc1`: the max response is -6.8%.

For `COc1ccc(OCc2ccc(-c3nc4ccccc4c(=O)n3N)o2)cc1`, the max response is 30.2% (active).

With `O=C(Nc1ccccc1C(=O)N1CCOCC1)c1ccc(CSc2ccccc2)cc1`, the max response is -0.894%.

As for `CCN1CCN(C(=O)Cn2nc(C)n3c(cc4c(OC)cccc43)c2=O)CC1`, the max response is 1.35%.

`C=C(Br)Cn1c(CCCC)nc2ccccc21`: the max response was 3.99%.

Take `CCOc1cc(/C=N/NC(=O)c2cc(-c3ccccc3)nc3ccccc23)ccc1O`: the max response was 17.7% (active).

For `COc1ccc(/C=C(\NC(=O)c2ccc(OC)c(OC)c2)C(=O)NCCc2c[nH]c3ccccc23)cc1`, the max response was -2.44%.

For the molecule `O=C(C1CCCO1)N1CCN(S(=O)(=O)c2ccc(Br)cc2)CC1` (stereo not given), the max response was -1.38%.

`CCOc1cc(-c2cc(-c3ccc(NC(C)=O)cc3)nc(N)c2C#N)ccc1O`: the max response was -3.59%.

For `Cc1nc2nc(SCC(=O)c3ccccc3)[nH]c2cc1Br`, the max response is 1.25%.

As to `Nc1ccc(Oc2ccc(Cl)cc2)cc1`, the max response was 10.9%.

With `NC(=O)c1c(NC(=O)c2ccccc2)sc2c1CCCC2`, the max response was 31.6% (active).

On to `O=C(O)/C=C/C(=O)Nc1ccc(F)cc1F`, for which the max response was 7.97%.

On to `CCn1c(O)c(N=NC(=O)c2cccc(S(=O)(=O)N3CCCCC3)c2)c2ccccc21`, for which the max response is -2.88%.

As for `O=C(Nc1cccc(F)c1)NC1CCCc2ccccc21` (stereo not given), the max response was -2.71%.

Take `CCCCN(CC)C(=O)c1ccccc1Oc1ccccc1`: the max response is -1.52%.

For `O=C(Oc1ccc([N+](=O)[O-])cc1)c1ccc(Cl)c(S(=O)(=O)N2CCCCC2)c1`, the max response is 7.89%.

For `O=C(Cc1ccccc1)N1CCN(S(=O)(=O)c2ccc([N+](=O)[O-])cc2)CC1`, the max response is -3.27%.

For `CCc1ccccc1N(CC(=O)NCC1CCCO1)C(=O)CCC(=O)Nc1nccs1` (stereo not given), the max response is -4.73%.

`O=C1CN(C(=O)c2ccccc2F)C(c2ccc(F)cc2)c2cc(F)ccc2N1` (stereo not given): the max response was -4.28%.

In the case of `O=C(Nc1ccccc1F)C1C2C=CC3(O2)C1C(=O)N(c1cccnc1)C3C(=O)NC1CCCCC1` (stereo not given), the max response is 41.8% (active).

For the molecule `CN(/C(=N/S(=O)(=O)c1cccs1)c1ccccc1)c1ccc(O)cc1`, the max response is 11.5%.

Take `C=CCN(Cc1nc(-c2cc(OC)c3c(c2)OCO3)oc1C)C1CCS(=O)(=O)C1` (stereo not given): the max response is -2.18%.

With `NC(=O)c1ccc(NC(=O)COC(=O)C(Cc2ccccc2)NC(=O)c2ccccc2)cc1` (stereo not given), the max response was -2.16%.

Regarding `CSc1ccccc1C(=O)Nc1cccc(C(C)=O)c1`, the max response is 11.9%.

For the molecule `O=C(O)CCCC(=O)N1N=C(c2ccco2)CC1c1ccco1` (stereo not given), the max response is -3.77%.

On to `CC(C)(C)c1nnc(NC(=O)C2c3ccccc3Oc3ccccc32)s1`, for which the max response was -2.51%.

Regarding `CCOC(=O)c1ccc(NC(=O)c2cc(=O)[nH]c3ccccc23)cc1`, the max response was -2%.

For `CSc1nc(O)c(Cc2ccccc2)c(=O)[nH]1`, the max response was -3.85%.

For `O=C(CNc1cccc(S(=O)(=O)N2CCCCC2)c1)Nc1ccccc1F`, the max response is -2.83%.

Turning to `Cc1[nH]c2ccccc2c1C(=O)CN1CC(C)CC(C)C1` (stereo not given), the max response is -1.83%.

Regarding `CC(C)N(C(=O)Cn1cc(S(=O)(=O)CC(=O)N2CCOCC2)c2ccccc21)C(C)C`, the max response is 2.9%.

`c1ccc(Nc2nc(-c3ccncc3)cs2)nc1`: the max response was 36.4% (active).

Turning to `Clc1ccc(Cc2nnc(-c3cccs3)o2)cc1`, the max response is 32.7% (active).
